From PubChem BioAssay
Dicer processing: inhibitors of human Dicer processing of pre-microRNA | cat-ELCCA pre-miR-21 Dicer processing, chemiluminescence; stronger effect = higher value | z-score at 25 µM | 47,000 compounds, 6% hits | AID 1347074; in the data active = z-score above about 3, passing the limit was not always enough;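 note: plate controls were vehicle for no effect and no enzyme for full effect; higher signal means more uncleaved substrate so more Dicer inhibition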
An asterisk follows results filed as active. Many of the other results were omitted from the sample, so hits are more common in it than they were.

SMILES	Dicer processing
O=S(=O)(c1ccc2ccccc2c1)N1CCN(Cc2cc(Br)ccc2O)CC1	4.1*
O=C1NC2CC2N1C(=O)OCc1ccccc1 (configuration not stated)	0.37
Cc1csc2sc(/C=C(\C#N)S(=O)(=O)c3ccc(Cl)cc3)c(C)c12	0.54
Cn1c(=O)c2c(O)c(C=Nc3cc(Cl)cc(Cl)c3)c(=O)n(-c3ccccc3)c2n(C)c1=O	-0.87
Clc1cccc(CN2CCN(Cc3ccncc3)CC2)c1	-0.45
O=C(CC1(O)C(=O)Nc2ccccc21)c1ccc2ccccc2c1 (configuration not stated)	4.4*
Cc1nc2nc[nH]n2c(=O)c1CCO	-1.5
Cc1ccc(NS(=O)(=O)c2cc(Cl)c(Cl)cc2Cl)c(N)c1	8.3*
OCc1nc2ccccc2n1Cc1ccccc1Cl	-0.29
O=C(Nc1cccc(Cl)c1)O/N=C1\CC(c2ccccc2)Oc2ccccc21 (configuration not stated)	-0.91
CC(=O)C(C)(C)OC(=O)NCc1cccs1	-3.2
COC(=O)c1cc(S(=O)(=O)N2CCN(c3c(Cl)cncc3Cl)CC2)oc1C	0.3
O=C(Nc1ccccc1)c1nc(-c2ccccc2)n(-c2ccccc2)n1	0.27
Cc1ccc(=O)n(Cc2ccccc2C)n1	-0.51
O=[N+]([O-])c1ccc2c(c1)S(=O)(=O)CC2SCCO (configuration not stated)	2
Cc1csc(NC(=O)COCC(=O)O)c1-c1nc2ccccc2s1	1.3
CCOC(=O)N(/N=C/c1sc2ccccc2c1C)SC(Cl)(Cl)Cl	-1.2
COc1ccc(N=Nc2c(O)ccc3ccccc23)cc1	3.4*
C#Cc1cccc(NC(=O)c2ccccc2)c1	-0.48
O=C1CSC(=Nc2cc(Cl)c(Cl)cc2Cl)N1CCc1ccccc1	3.3*
COC(=O)c1ccc(C2Nc3c(OC)cc(OC)cc3C3C=CCC32)cc1 (configuration not stated)	1.6
S=C(NCCc1ccccn1)c1ccccc1	-1.9
Cc1n[nH]c(C)c1CCCCOc1ccc(Cl)cc1	-0.25
N#Cc1c(SCC(=O)c2ccccc2)nsc1SCC(=O)c1ccccc1	-1.6
O=[N+]([O-])c1cc(S(=O)(=O)NCc2ccco2)ccc1N/N=C/c1cccnc1	-0.26
SMILES	Dicer processing
O=S(=O)(Nc1ncccn1)c1ccc(F)cc1	-1.4
CCN(CC)S(=O)(=O)c1ccc(N2C(=O)CC3(CCCC3)C2=O)c(Cl)c1	-0.74
CC(C)C(=O)NCc1ccc(Cl)cc1Cl	-1.9
CC(C)c1ccc(NC2(C#N)CCCCC2)cc1	1.4
Oc1ccc(N2Cc3ccccc3C2)cc1	-2.2
COc1ccc(-c2cc(-c3cccs3)[nH]c(=S)c2C#N)cc1	1.1
O=C(NNC(=S)Nc1ccccc1C(F)(F)F)c1ccc(-c2ccc(Cl)cc2)s1	4.3*
FC(F)(F)Oc1ccc(NCn2nnc3ccccc32)cc1	3.6*
COc1ccc2c(c1)c(=O)oc1cc3occ(-c4ccc(C)cc4)c3cc12	-1
O=c1cc(-c2ccccc2)nc2cc(-c3ccccc3)[nH]n12	0.61
COc1c(Cl)cccc1-c1cn2ccc(C)cc2n1	5.9*
Cc1cc(C)cc(CC(C(=O)O)C(C)C(=O)O)c1 (configuration not stated)	0.65
Cc1nc(C)c(-c2csc(Nc3ccc(C(=O)O)c(O)c3)n2)s1	1.3
COc1ccc(C2C(C#N)=C(N)Oc3n[nH]c(C)c32)cc1OCc1ccc(Cl)cc1 (configuration not stated)	-5
CCc1c(O)c2ccccc2n(-c2ccccc2)c1=O	2.8
O=C(Cn1nc(-c2ccc(F)cc2)c2ccccc2c1=O)c1ccc(F)cc1	0.18
O=C(Oc1ccnc2cc(Cl)ccc12)N1CCCCC1	2.2
Cc1cc(C)cc(Oc2coc3cc(O)ccc3c2=O)c1	4.3*
O=c1c(Sc2ccccc2)c(O)cc(-c2ccccc2)n1-c1ccccc1	0.19
CC(/C=N/OC(=O)c1ccc(F)cc1)=N\Nc1c(Cl)cc(Cl)cc1Cl	-0.3
CCc1ccc(-c2nc3ccccc3c(=O)o2)cc1	0.7
O=S(=O)(CCc1ccncc1)c1ccc(Cl)cc1	4.3*
COCCNc1cc(C)nc2ccc(C)cc12	-1.1
C/C(=N\O)C(C)(C)Nc1cc(C(F)(F)F)cc(C(F)(F)F)c1	-2
Cc1cc(NS(=O)(=O)c2ccc(NS(=O)(=O)c3ccc(F)cc3Cl)cc2)no1	1
SMILES	Dicer processing
O=C1NCCN1CCNC(=S)NC1CC1	-2.4
CSc1nc(C)c2cc(C)oc2n1	4.3*
C=CCSc1nc(C)c2ccccc2n1	-0.47
Cc1onc(-c2ccccc2Cl)c1NC(=O)Nc1c(-c2ccccc2Cl)noc1C	0.16
O=C(NCc1ccccc1)N1c2ccccc2Sc2ccccc21	-0.87
COc1ccc2[nH]c(-c3ccccc3)nc(=S)c2c1	-0.55
Cc1ccc(N2C(=O)c3oc4ccccc4c(=O)c3C2c2cccc(Br)c2)nc1 (configuration not stated)	2.9
Cc1cccc2c1N[C@H](c1ccc(C(=O)O)cc1)C1CC=CC21 (some centres not stated)	0.98
CSc1nc(/N=C/N(C)C)n(-c2cc(C(F)(F)F)cc(C(F)(F)F)c2)n1	-0.09
Cc1cccc(/C=C/c2nn3c(-c4ccco4)nnc3s2)c1	3.4*
CCCOC(=O)C1=C(C)NC2=C(C(=O)CC(C)(C)C2)C1c1ccc(O)cc1 (configuration not stated)	3.8*
CNc1ncnc(Oc2ccc(Cl)cc2)c1[N+](=O)[O-]	-0.48
Oc1ccc(Cl)cc1-c1ccnc2cc(-c3ccccc3)nn12	9.3*
C=CCn1c(Sc2ncnc3c2sc2nc(C)cc(C)c23)nnc1-c1ccc(Cl)cc1	0.22
COC(=O)c1ccc(C2Nc3ccc(C)cc3-c3cc(C)nn32)cc1 (configuration not stated)	-0.59
CCN(CC)CCNc1nc2c(c(=O)n(C)c(=O)n2C)n1Cc1ccc(Cl)c(Cl)c1	-0.88
CN1C(=O)C(O)(CC(=O)c2ccc(C3CCCCC3)cc2)c2ccccc21 (configuration not stated)	0.77
CC(C)S(=O)(=O)C/C(N)=N/OCc1ccc(Cl)cc1	-0.68
O=S(=O)(C1=CC23CCCCC2(C=C(S(=O)(=O)c2ccc(Cl)cc2)C3)C1)c1ccc(Cl)cc1 (configuration not stated)	-0.82
COc1cc(C2C(C(=O)OC(C)C)=C(C)NC3=C2C(=O)CC(c2ccccc2)C3)cc(Cl)c1O (configuration not stated)	1.3
CC(SCC(=O)O)(SCC(=O)O)c1cccc([N+](=O)[O-])c1	0.4
COC(=O)C1=NN(c2ccccc2OC)C2C(=O)N(c3ccc(Br)cc3)C(=O)C12 (configuration not stated)	-3.9
Cn1c(=O)c2c(nc(N)n2CC(=O)O)n(C)c1=O	-4.9
Cn1c(CNc2nc3ccccc3n2CCN2CCCCC2)nc2ccccc21	-0.42
O=S(=O)(c1ccc(-c2noc(-c3ccccc3)n2)cc1)N1CCOCC1	3.3*
CCc1ccc(C2C(C(=O)OCC3CCCO3)=C(C)NC3=C2C(=O)CC(C)(C)C3)cc1 (configuration not stated)	7*
COC(=O)c1cn(C(=O)c2ccco2)c2ccccc12	-0.78
Cc1nc(-n2cccc2)sc1C(=O)NN	-0.02
COC(=O)/C=C1\S/C(=N\c2ccccn2)N(c2cccc(SC)c2)C1=O	-0.02
